From PubChem BioAssay AID686960 (The Scripps Research Institute Molecular Screening Center, 2013) come the findings set out here.

The structures appear in SMILES notation. This is one part of the list. Unmarked numbers belong to inactive results. The source made the active and inactive calls. Rule as the data show it: active = IC50 below about 10 µM; inactive = the rest. Some results are limits rather than exact numbers.

This experiment can be described thus: inhibitors of DNA CAG/GTC TO-PRO-1 complex, dose response, counter-screen for rCAG RNA repeat binder project, biochemical, fluorescence, TO-PRO-1 dye (AID 686960). To be noted: DNA CAG/GTC duplex TO-PRO-1 dye displacement fluorescence.
The IC50 is the concentration that gives 50% inhibition. As for `Cc1noc(NS(=O)(=O)c2ccc(NC(=O)c3oc4ccc(F)cc4c3C)cc2)c1C`, the IC50 is 16.5 µM.

Turning to `CC1(C(=O)NS(=O)(=O)c2ccc3ccccc3c2)CCN1C(=O)C1(c2ccc(Cl)cc2)CCC1` (stereo unspecified), the IC50 is 21.2 µM.

`O=C(O)c1ccc(NN=CC2=C(N3CCOCC3)/C(=C/c3ccccc3)CC2)cc1`: the IC50 is 11 µM.

With `O=C(Cc1ccccc1)Nc1ccc(C(=O)Nc2ccccc2C(=O)O)cc1`, the IC50 was greater than 29.9 µM.

For the compound `CO/N=C(\C(=O)N[C@@H]1C(=O)N2C(C(=O)O)=C(COC(C)=O)CS[C@H]12)c1csc(N)n1` (stereo in doubt), the 50% inhibitory concentration (IC50) is 9.89 µM (active).

On to `Cc1ccc(C(C)C)c(OCCSc2nc3ccccc3n2CC(=O)O)c1`, for which the IC50 was greater than 29.9 µM.

As to `COc1ccc(Cc2nnc(SCC(=O)Nc3ccc(C)c(Cl)c3)[nH]c2=O)cc1`, the IC50 was 24.2 µM.

For the compound `CC(C)(C)C1C/C(=C/c2ccco2)C(=O)/C(=C/c2ccco2)C1` (stereo unspecified), the IC50 was greater than 29.9 µM.

`Cc1ccc(S(=O)(=O)N2[C@@H](c3ccc(Br)cc3)C(C(=O)O)=C[C@H]2CC2CCCC2)cc1`: the IC50 was 11.6 µM.

Regarding `COc1ccc(C(=O)Nc2cccc(/C=C(/CCC(=O)O)c3nc4ccccc4s3)c2)cc1`, the IC50 was 14.2 µM.

As to `CC(C)c1ccc(CC(=O)N2CCC2(C)C(=O)NS(=O)(=O)c2ccc(C(C)(C)C)cc2)cc1` (stereo unspecified), the IC50 is greater than 29.9 µM.
